Bioassay records (PubChem BioAssay)
FMDV inh – foot and mouth disease virus antiviral activity. FMDV antiviral cell-based qHTS. Potency, µM (titrated, usually from 57.9 µM), inactives show at the top dose activity change, negative = inhibition, actives largely listed as inhibitors. hit rate 1.2% among 410,000. AID 1159524; calls by dose curve; tested in HEK293T cells; further: read-out not given here; potency means the concentration at half of the fitted maximal effect; nearly all actives have a fitted effect of over 45% in size
LASV entry inh – inhibitors of Lassa virus binding or cell entry. Lassa virus pseudotype entry inhibition, cell reporter. hit rate 1.2% among 300,000. Potency, µM (top dose mostly 37.9 µM), for inactives: at the top dose activity change, negative = inhibition, usual class: inhibitors; calls by dose curve; tested in HEK293 cells; further: potency means the concentration at half of the fitted maximal effect; nearly all actives have a fitted effect of over 50% in size
Marburg entry inh – blocks Marburg virus binding to or entry into cells | Marburg virus pseudotyped entry inhibition, cell reporter | Potency, µM (top dose mostly 37.8 µM), inactives show at the highest dose activity change, negative = inhibition, actives largely listed as inhibitors | hit rate 1.8% among 300,000 | AID 540276; calls by dose curve; tested in HEK293 cells; further: potency means the concentration at half of the fitted maximal effect
Vaccinia Venus – inhibitors of vaccinia virus (Venus reporter). Vaccinia virus Venus reporter expression, fluorescence. Potency, µM (highest dose often 36.5 µM), for the others: at the top dose activity change, negative = inhibition, actives largely listed as inhibitors. hit rate 0.46% among 330,000. AID 720580; calls by dose curve; tested in A549 cells; further: potency means the concentration at half of the fitted maximal effect; nearly all actives have a fitted effect of over 30% in size
HCMV inh – inhibitors of human cytomegalovirus. HFF cells, HCMV-luciferase reporter, 72 h; hits give low values. activity change, negative = inhibition, % at 57.5 µM. hit rate 4.5% among 410,000. AID 1259415; in the data active means activity change below about -60%; inconclusive means no clear call, values can overlap the other calls; inactive means above about -39%
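Luciferase read-out from HCMV-luciferase-infected HFFs (MOI 1 PFU/cell) 72 h post infection at 37C; compounds added after 16 h cell attachment; activity normalized between buffer-only basal and Salinomycin (10uM) inhibitor controls.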
VACV mCherry inh – inhibitors of vaccinia virus infection (mCherry reporter signal). Potency, µM (titrated, usually from 36.5 µM), inactives show at the highest dose activity change, negative = inhibition, actives largely listed as inhibitors. Vaccinia virus mCherry reporter infection, fluorescence. hit rate 0.63% among 310,000; calls by dose curve; tested in A549 cells; further: potency means the concentration at half of the fitted maximal effect; nearly all actives have a fitted effect of over 35% in size
* = called active by the depositor; i = inactive; ? = inconclusive; nt = not tested or not shown; + = active, no number; ! = repeats disagree; [ ] = another dose, or the depositor's remark. Sampled rows, rich in hits. Any-hit rate of the full collection: about 6.5%. On the % scale 0 is the no-effect control and ±100 the full control effect.

SMILES	FMDV inh	LASV entry inh	Marburg entry inh	Vaccinia Venus	HCMV inh	VACV mCherry inh
O=C1/C(=C\c2cccc(O)c2O)SC(=S)N1Cc1ccccc1	?	?	?	34%	3	-15%
O=C(Nc1cccc(-c2cn3c(n2)SCC3)c1)c1ccc2ccccc2n1	17%	nt	-18%[46.1 µM]	-6%	312	-14%
COc1cc(S(=O)(=O)Nc2ccc(C)cc2)ccc1NC(=O)c1ccncc1	35%	2%	?	-22%	-19	-8%
CCCC[C@]1(C(=O)OCC)C[C@H](CN2CCOCC2)OC1=O	nt	nt	5%	nt	nt	nt
CCOC(=O)N1CCN(C(=O)COC(=O)c2cc(Cl)c(O)c(Cl)c2)CC1	0%	-20%	6%[46.1 µM]	-1%	-73*	i
Cc1ccc(C)c(N(C)C(=O)C2CCN(S(=O)(=O)c3cccc4nsnc34)CC2)c1	0%	-14%[46.1 µM]	?	1%	-29	-18%
COc1ccc(NC(=O)Cn2c(=O)n(-c3ccc(CC(=O)NCc4ccco4)cc3)c(=O)c3ccccc32)cc1	-11%	nt	nt	-2%[7.34 µM]	-63*	-6%[7.34 µM]
CCCCSCCCNC(=O)c1c[nH]c2ccc(S(=O)(=O)Nc3cccc(OC)c3)cc2c1=O	-12%	?	nt	-7%	?	-8%
Nc1nc(-c2ccccn2)nc(N)c1Cc1ccccc1F	7%	?	?	-12%	-102*	-16%
Cc1ccc(O)c(NC(=O)COCc2cc(-c3ccco3)on2)c1	-8%	?	nt	-28%	+	-8%
CSc1ncc(CN2CCCCC2C(=O)Nc2ccc(Oc3ccccc3)nc2)cn1 (configuration not stated)	-16%	-5%	5.6µM*	-12%	-30	-14%
CCCN(CCC)C(=O)c1nn(C)c2c1CSc1ccccc1-2	-12%	-4%[46.1 µM]	5%[46.1 µM]	0%	-2	-9%
COc1ccc(N(C)S(=O)(=O)c2cccc(C(=O)OCC(=O)c3c(N)n(C)c(=O)n(C)c3=O)c2)cc1	22µM*	?	?	-17%	?	-12%
Cc1cc(C)c(-c2csc(NC(=O)/C=C/c3cccs3)n2)c(C)c1	?	?	?	?	-100*	?
CC(Cl)C(=O)c1c[nH]c2ccccc12 (configuration not stated)	-12%	-10%	-4%[46.1 µM]	-14%	-67*	-27%
O=C(/C=C/c1ccncc1)c1ccc2c(c1)OCCO2	28µM*	?	14µM*	-22%	26	-8%
COc1ccccc1NC(=O)Cn1c(C)cc(=O)c2cccc(OC)c21	7.1µM*	-19%	?	?	-10	?
Clc1ccc2c(c1)C(c1ccccc1Cl)=NCc1nncn1-2	2%	6%	-11%	-8%	25	-7%
COC(=O)c1ccc(NC(=O)CC2C(=O)N(c3cccc(OC)c3)C(=O)N2Cc2cccc(OC)c2)cc1 (configuration not stated)	-14%	-14%[46.1 µM]	nt	-5%	?	6%
CN(C)CCNC(=O)/C(=C/c1ccc(-c2ccc(Cl)cc2Cl)o1)NC(=O)c1ccccc1	?	?	6.3µM*	11µM*	?	?
COc1ccc(S(=O)(=O)NCCc2nnc3ccc(SCC(=O)Nc4ccc(C(F)(F)F)cc4)nn23)cc1	-13%	12%[46.1 µM]	nt	-4%	-15	0%
C(=C\c1c[nH]c2ccccc12)/c1nccc2ccccc12	nt	nt	nt	31%	nt	-18%
CN(C)CCNC(=O)/C(=C/c1ccc(-c2ccc(Cl)cc2)o1)NC(=O)c1ccccc1	?	?	12µM*	?	-36	-4%
O=C(COc1ccc(-c2nnco2)cc1)Nc1ccc(C(F)(F)F)cc1	-23%	13%	?	-7%	-75*	i
CC(C)(C)OC(=O)N1CCN(c2ccc(CNC(=O)c3ccc(Cl)cc3)cc2)CC1	25µM*	?	?	nt	-95*	nt
SMILES	FMDV inh	LASV entry inh	Marburg entry inh	Vaccinia Venus	HCMV inh	VACV mCherry inh
Oc1ccc(-c2nc3ccccn3c2Nc2ccc3c(c2)OCCO3)cc1	5%	17%[46.1 µM]	?	-2%	10	-14%
Cc1cccc(C(=O)N[C@H](C(=O)Nc2nnc(C3CC3)s2)C(C)C)c1	0%	8%	20%	-14%	-19	-14%
Cc1onc(-c2ccccc2)c1-c1ccnc(N)n1	-16%	18%	1%	-24%	49	-21%
COCc1c(C(=O)N2CCCC(C)C2)cnn1-c1nccc(-c2cc(C)sc2C)n1 (configuration not stated)	26%	nt	nt	-3%	nt	-5%
O=C(CCN1C(=O)/C(=C\c2ccccc2)SC1=S)Nc1ccc(C(=O)O)cc1	-9%	?	-5%[46.1 µM]	5%	-8	17%
Cc1cc2ncn(/N=C/c3ccc([N+](=O)[O-])o3)c2cc1C	nt	-11%	?	16µM*	-62*	28µM*
COCCN(C(=O)CSc1nnc(-c2ccc(C)c(C)c2)o1)c1c(N)n(CC(C)C)c(=O)[nH]c1=O	-2%	16%	-5%[46.1 µM]	?	4	?
COc1cc(CN(C(C)=O)c2ccccc2C(=O)O)ccc1[N+](=O)[O-]	-6%	4%	6%	-11%	-63*	i
COc1cc2nc(N3CCN(C(=O)OCc4ccccc4)C(C(=O)NC(C)(C)C)C3)nc(N)c2cc1OC (configuration not stated)	nt	?	11µM*	nt	nt	nt
CN(C)C1CCN(Cc2cc(COCc3ccccc3)c3cccnc3c2O)C1 (configuration not stated)	-21%	nt	nt	nt	nt	nt
Cn1cc([N+](=O)[O-])c(C(=O)Nc2ccn(C34CC5CC(CC(C5)C3)C4)n2)n1	-17%	9%	?	-2%	-95*	-5%
O=C(NCCc1c[nH]c2ccccc12)c1cccc(S(=O)(=O)Nc2ccccc2Cl)c1	-19%	-10%	-1%	-22%	-100*	?
CCC[C@H]1[C@@H](NS(=O)(=O)c2ccc(OC)cc2)CC[C@@]23CCCN2C(=O)CCC[C@@H]13	nt	nt	nt	nt	-25	nt
Oc1ccc(C[C@H]2CNCCN2CCCCC2CCCCC2)cc1	-27%	nt	nt	11µM*	?	?
CS(=O)(=O)c1ccc(Sc2nc3ccccc3s2)c([N+](=O)[O-])c1	35µM*	?	11µM*	?	nt	?
CCc1ccc(Nc2ncc3c(n2)CC(C)CC3=O)cc1 (configuration not stated)	73%	?	?	-7%	65	-2%
CC(C)(C)c1ccc(OCC(=O)N/N=C/c2ccc(N3CCOCC3)cc2)cc1	0%	0.092µM*	-23%	-23%	-17	-4%
O=C1c2[nH]nc(-c3ccccc3O)c2C(c2cccc(Br)c2)N1Cc1ccncc1 (configuration not stated)	10%	?	?	?	-82*	?
FC(F)(F)c1cnc(-c2cc3c(c(OCC4CCCO4)c2)OCCN(Cc2cccn2-c2nccs2)C3)c(Cl)c1 (configuration not stated)	-10%	nt	nt	-2%	nt	-11%
